Test results published in PubChem BioAssay AID1159580 (chemical genetic matrix, 2015).
In all, about 5,500 compounds went through this assay and about 2,000 (36%) were called active. Another 18% or so got no clear call; they are omitted. Rule as the data show it: active = normalized growth mostly below about 0.91 (no sharp cut-off); inconclusive = no clear call, values can overlap the other calls; inactive = mostly above about 0.92. This is one part of the list.

Experiment: chemical genetic growth profiling, strain panel (AID 1159580);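 also: tested at 20 µM; growth read once vehicle control cultures reached saturation at 30 °C; 1 = growth at the plate median or of vehicle wells; lower values mean less growth of the strain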
Conditions: S. cerevisiae deletion strains, growth OD
[1] = locus YCL061C, strain MRC1, stronger effect = lower value
[2] = locus YDR150W, strain NUM1, stronger effect = lower value
[3] = locus YHR030C, strain SLT2, stronger effect = lower value
[4] = locus YJL187C, strain SWE1, stronger effect = lower value
[5] = locus YMR307W, strain GAS1, stronger effect = lower value
[6] = locus YNL153C, strain GIM3, stronger effect = lower value
[7] = locus YNL322C, strain KRE1, stronger effect = lower value
[8] = locus YPL055C, strain LGE1, stronger effect = lower value

Measured: normalized growth

Cc1ccc2cc(C)c(C)cc2c1
inactive: locus YAL013W, strain DEP1, stronger effect = lower value 0.994 | locus YBR229C, strain ROT2, stronger effect = lower value 0.991 | [1] 0.992 | locus YDL101C, strain DUN1, stronger effect = lower value 1.02 | [2] 1.05 | locus YEL061C, strain CIN8, stronger effect = lower value 1 | locus YGR078C, strain PAC10, stronger effect = lower value 0.99 | [3] 0.729 | locus YHR087W, strain rtc3, stronger effect = lower value 1.01 | [4] 0.993 | locus YJR043C, strain POL32, stronger effect = lower value 0.989 | locus YJR075W, strain HOC1, stronger effect = lower value 0.961 | locus YLR039C, strain RIC1, stronger effect = lower value 0.897 | locus YLR058C, strain SHM2 (second series), stronger effect = lower value 0.992 | locus YLR085C, strain ARP6, stronger effect = lower value 0.949 | locus YLR262C, strain YPT6, stronger effect = lower value 0.831 | locus YML094W, strain GIM5, stronger effect = lower value 1 | locus YMR219W, strain ESC1, stronger effect = lower value 1.01 | locus YMR263W, strain SAP30, stronger effect = lower value 1 | [5] 0.742 | [6] 0.952 | locus YNL298W, strain CLA4 (second series), stronger effect = lower value 0.957 | [7] 0.985 | locus YNR030W, strain Alg12, stronger effect = lower value 0.958 | locus YOL006C, strain TOP1, stronger effect = lower value 0.902 | [8] 1.02 | locus YPL241C, strain CIN2, stronger effect = lower value 0.995 | locus YPR135W, strain CTF4, stronger effect = lower value 0.899

CC(C)(N=NC(C)(C)C(=N)N)C(=N)N
inactive: locus YAL021C, strain ccr4, stronger effect = lower value 0.995 | locus YAL026C, strain drs2, stronger effect = lower value 1.05 | locus YAL030W, strain snc1, stronger effect = lower value 1.02 | locus YBL061C, strain skt5, stronger effect = lower value 1.02 | locus YBR009C, strain hhf1, stronger effect = lower value 1.07 | locus YBR023C, strain chs3, stronger effect = lower value 1.02 | locus YBR171W, strain sec66, stronger effect = lower value 1.03 | locus YBR231C, strain swc5, stronger effect = lower value 1.04 | locus YBR279W, strain paf1, stronger effect = lower value 1.03 | locus YCL011C, strain gbp2, stronger effect = lower value 1.03 | locus YCL016C, strain dcc1, stronger effect = lower value 1.03 | [1] 1.03 | locus YCL069W, strain vba3, stronger effect = lower value 1.02 | locus YCR088W, strain abp1, stronger effect = lower value 1.02 | locus YDL005C, strain med2, stronger effect = lower value 1.03 | locus YDL040C, strain nat1, stronger effect = lower value 1.02 | locus YDR001C, strain nth1, stronger effect = lower value 1.02 | locus YDR069C, strain doa4, stronger effect = lower value 1.03 | locus YDR137W, strain rgp1, stronger effect = lower value 0.998 | locus YDR159W, strain sac3, stronger effect = lower value 1.05 | locus YDR195W, strain ref2 1 | locus YDR297W, strain sur2, stronger effect = lower value 1.02 | locus YDR334W, strain swr1, stronger effect = lower value 1.03 | locus YDR335W, strain msn5, stronger effect = lower value 1.02 | locus YDR392W, strain spt3, stronger effect = lower value 0.98 | locus YEL003W, strain gim4, stronger effect = lower value 1.03 | locus YEL037C, strain rad23, stronger effect = lower value 1.02 | locus YEL061C, strain CIN8 (second series), stronger effect = lower value 1.02 | locus YER015W, strain faa2, stronger effect = lower value 1.03 | locus YER016W, strain bim1, stronger effect = lower value 1.04 | locus YER111C, strain swi4, stronger effect = lower value 1.03 | locus YER155C, strain BEM2 (second series), stronger effect = lower value 1.03 | locus YFR010W, strain ubp6, stronger effect = lower value 1.03 | locus YGL167C, strain pmr1, stronger effect = lower value 1.03 | locus YGL173C, strain kem1, stronger effect = lower value 1.05 | locus YGL227W, strain vid30, stronger effect = lower value 1.02 | locus YGL240W, strain doc1, stronger effect = lower value 1.04 | locus YGL253W, strain hxk2, stronger effect = lower value 1.01 | locus YHR013C, strain ard1, stronger effect = lower value 1.05 | locus YHR027C, strain rpn1, stronger effect = lower value 1.03 | [3] 0.971 | locus YHR079C, strain IRE1, stronger effect = lower value 0.971 | locus YHR142W, strain chs7, stronger effect = lower value 0.965 | locus YJL092W, strain hpr5, stronger effect = lower value 1.03 | locus YJL095W, strain BCK1 (second series), stronger effect = lower value 1.02 | locus YJL095W, strain BCK1, stronger effect = lower value 0.969 | locus YJL115W, strain asf1, stronger effect = lower value 1.02 | locus YJL129C, strain trk1, stronger effect = lower value 1.03 | locus YJL154C, strain vps35, stronger effect = lower value 1.02 | locus YJL164C, strain tpk1, stronger effect = lower value 1.02 | locus YJL166W, strain qcr8, stronger effect = lower value 1.01 | [4] 1.02 | locus YJR066W, strain TOR1, stronger effect = lower value 0.896 | locus YKL160W, strain elf1, stronger effect = lower value 0.99 | locus YKR026C, strain gcn3, stronger effect = lower value 1.02 | locus YKR091W, strain srl3, stronger effect = lower value 1.02 | locus YLL001W, strain dnm1, stronger effect = lower value 1.03 | locus YLL026W, stronger effect = lower value 1.02 | locus YLL041C, strain sdh2, stronger effect = lower value 1.02 | locus YLR027C, strain aat2, stronger effect = lower value 1.03 | locus YLR113W, strain HOG1, stronger effect = lower value 0.985 | locus YLR221C, strain rsa3, stronger effect = lower value 1.02 | locus YLR258W, strain gsy2, stronger effect = lower value 1.04 | locus YLR262C, strain YPT6 (second series), stronger effect = lower value 1.03 | locus YLR320W, strain mms22, stronger effect = lower value 1.07 | locus YLR342W, strain FKS1, stronger effect = lower value 1.03 | locus YLR357W, strain rsc2, stronger effect = lower value 1.06 | locus YLR370C, strain arc18, stronger effect = lower value 1.03 | locus YLR384C, strain iki3, stronger effect = lower value 1.02 | locus YML120C, strain ndi1, stronger effect = lower value 1.04 | locus YMR058W, strain fet3, stronger effect = lower value 1.03 | locus YMR125W, strain sto1, stronger effect = lower value 1.04 | locus YMR129W, stronger effect = lower value 1.01 | locus YMR205C, strain PFK2, stronger effect = lower value 1.08 | locus YMR231W, strain pep5, stronger effect = lower value 1.02 | locus YNL071W, strain lat1, stronger effect = lower value 1.02 | locus YNL183C, strain NPR1, stronger effect = lower value 0.906 | locus YNL209W, strain ssb2, stronger effect = lower value 1.03 | locus YNL248C, strain rpa49, stronger effect = lower value 0.99 | locus YNL322C, strain KRE1 (second series), stronger effect = lower value 1.01 | locus YNR049C, strain mso1, stronger effect = lower value 1.02 | locus YOR001W, strain rrp6, stronger effect = lower value 1.02 | locus YOR070C, strain gyp1, stronger effect = lower value 1.04 | locus YOR080W, strain dia2, stronger effect = lower value 1.03 | locus YOR083W, strain WHI5, stronger effect = lower value 0.988 | locus YOR106W, strain vam3, stronger effect = lower value 0.886 | locus YOR231W, strain MKK1, stronger effect = lower value 0.976 | locus YOR265W, strain rbl2, stronger effect = lower value 1.02 | locus YOR270C, strain vph1, stronger effect = lower value 1.02 | locus YOR290C, strain snf2, stronger effect = lower value 1 | locus YPL051W, strain arl3, stronger effect = lower value 1.01 | locus YPL078C, strain atp4, stronger effect = lower value 0.983 | locus YPL106C, strain sse1, stronger effect = lower value 1.05 | locus YPL240C, strain hsp82, stronger effect = lower value 1.01 | locus YPL256C, strain CLN2, stronger effect = lower value 0.979

C[C@H]1OC[C@@H](C[N+](C)(C)C)O1
inactive: locus YAL040C, strain CLN3, stronger effect = lower value 1.01 | locus YCL061C, strain MRC1 (second series), stronger effect = lower value 1.01 | [2] 1 | locus YDR363W, strain ESC2, stronger effect = lower value 1.02 | locus YER002W, strain NOP16, stronger effect = lower value 1.04 | [5] 1 | [6] 1.02 | locus YNL175C, strain NOP13, stronger effect = lower value 1.02 | locus YNL197C, strain WHI3, stronger effect = lower value 1 | locus YNL224C, strain SQS1, stronger effect = lower value 1.02 | [7] 1.02 | locus YOR083W, strain WHI5 (second series), stronger effect = lower value 1.03 | [8] 1.05
